Laboratory results from the supplement of paper PMC3334620.
Over roughly 33,000 sequences, “E-score (-0.5 to 0.5)” has its median near -0.013; the highest 2% begin near 0.3. The list comes from a sample in which the highest values are over-represented; it also holds similar and randomly drawn sequences.

biological target: T1, Msn1 (UniProt P22148); experiment: PBM E-score (8-mer binding enrichment) (E-score (-0.5 to 0.5)); higher = stronger / more preferred TF binding; conditions: protein concentration: 200 nM; construct: GST-full length
T1 sequence: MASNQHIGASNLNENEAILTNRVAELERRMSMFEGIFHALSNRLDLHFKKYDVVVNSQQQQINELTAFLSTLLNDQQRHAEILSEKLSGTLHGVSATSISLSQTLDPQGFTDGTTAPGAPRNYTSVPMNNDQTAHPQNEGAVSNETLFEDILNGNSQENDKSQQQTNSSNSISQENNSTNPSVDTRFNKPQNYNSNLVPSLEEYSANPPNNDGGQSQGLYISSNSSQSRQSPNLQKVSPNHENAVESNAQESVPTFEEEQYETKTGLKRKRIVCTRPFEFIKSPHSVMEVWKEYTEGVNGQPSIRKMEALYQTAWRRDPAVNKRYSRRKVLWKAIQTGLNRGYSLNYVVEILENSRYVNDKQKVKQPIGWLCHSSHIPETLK
Method: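 Universal 'all 10-mer' protein binding microarrays (Agilent AMADID 015681) probed with GST-tagged S. cerevisiae TFs (full-length or DBD) made by in vitro transcription/translation (PURExpress), about 100-200 nM. Bound TF was detected with fluorescent anti-GST. Each ungapped 8-mer (which stands for itself and its reverse complement) is scored by the PBM enrichment score (E-score), a modified Wilcoxon-Mann-Whitney statistic from -0.5 to +0.5, computed with the Universal PBM Analysis Suite. Scale: above 0.35 generally sequence-specific binding.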

Sequence | PBM E-score
AAACAGGG | 0.09
ATCCCACG | -0.0996
GCCGATTA | -0.0616
AATACCTG | -0.0275
CGATGACA | 0.314
CACGCCAC | -0.127
ATGTACAA | 0.36
ACTGTCTC | -0.00421
AGTACATC | 0.131
GTATGTTA | 0.0222
GTCCGGAA | 0.368
GCGAGATA | 0.09
CCGGCCGA | 0.106
AGATTGTA | 0.091
GTGTACAA | 0.32
CTTCGGGA | 0.15
CTTGTACC | 0.286
ACTTGTAT | 0.145
AAACGAGC | -0.0279
GTAAGCTA | 0.0896
CACATTGA | 0.0276
CCACTTAC | -0.133

Sequence | PBM E-score
AAAGACAT | 0.387
CATACAGG | -0.0332
TCAAATAA | 0.234
AAGTTGTC | 0.298
ACGGACAG | 0.175
GCCCGCTA | -0.211
ACGGCCGT | -0.204
AAATATAT | 0.306
CGTAGACC | -0.151
CGGTACAC | 0.123
ACAGGACA | 0.421
CCAGCCCC | -0.304
AAGATGTC | 0.252
CAGCTAGC | -0.19
GTCGTCTA | -0.00305
ACAATTGT | 0.363
ATGTCTAC | 0.313
AGCTACGA | -0.11
AGCATGTA | 0.0635
AATAATAG | -0.0638
ATTTACTA | 0.206
AGCAATTG | 0.00301

Sequence | PBM E-score
CGGGACAG | 0.197
GTGTCCTA | 0.468
GATTCACC | -0.145
GCTATGAA | -0.00947
ATTGTCTG | 0.34
ATCCATAA | 0.124
AATCTAAG | 0.00698
GAAGGACC | -0.139
CACTGGGA | 0.131
ACGGTTAA | -0.117
AGTTGTGC | -0.273
AGACAACA | 0.248
TATGTCAA | 0.31
GACATTGC | 0.434
GCCCGGAA | 0.0421
GCAGACAA | 0.341
AATTGTCT | 0.406
GCCGGAGA | 0.0857
CAAAGGGC | -0.0864
CTGCGACC | -0.19
CGGACCAC | -0.0995
CTAATGTA | 0.143

Sequence | PBM E-score
GAACAGGC | -0.164
ACGTGTCG | 0.0594
GAGCCCTC | -0.318
ACTGGACC | -0.137
CTTGGAGA | -0.00816
TACAAGAA | 0.169
GACCCGAC | -0.0784
GACATGAC | 0.335
AGATTAAA | 0.309
AAGCGAGC | -0.0286
AGACATCC | 0.328
CGGCCACG | -0.189
GACCACCA | -0.246
ATTATGTA | 0.149
AGGTCCAA | -0.00743
ACCGATTC | -0.0811
ACATTAAG | 0.32
GTCTTGGA | 0.0469
GCTTGTAC | 0.267
ATGGACGA | 0.273
